Data from PubChem BioAssay AID631 (The Scripps Research Institute Molecular Screening Center, 2007).
Among all 200,000 compounds or so, about 810 (0.41%) were called active. Cut-off read from the data, not from the text of the source: active = activation above about 19%; inactive = the rest. Only a selection was taken, and actives are over-represented in it overall.

Biological target: Peroxisome proliferator-activated receptor gamma (Homo sapiens) (UniProt P37231)
Experiment: enhancers of SRC-1 binding to PPARgamma – biochemical, primary screen (AID 631);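 note: 0% = DMSO and 100% = reference agonist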
Settings: PPARgamma-SRC-1 coactivator recruitment biochemical assay; at 8 µM; hits give high values

Peroxisome proliferator-activated receptor gamma (Homo sapiens), sequence (P37231 whole entry, looked up): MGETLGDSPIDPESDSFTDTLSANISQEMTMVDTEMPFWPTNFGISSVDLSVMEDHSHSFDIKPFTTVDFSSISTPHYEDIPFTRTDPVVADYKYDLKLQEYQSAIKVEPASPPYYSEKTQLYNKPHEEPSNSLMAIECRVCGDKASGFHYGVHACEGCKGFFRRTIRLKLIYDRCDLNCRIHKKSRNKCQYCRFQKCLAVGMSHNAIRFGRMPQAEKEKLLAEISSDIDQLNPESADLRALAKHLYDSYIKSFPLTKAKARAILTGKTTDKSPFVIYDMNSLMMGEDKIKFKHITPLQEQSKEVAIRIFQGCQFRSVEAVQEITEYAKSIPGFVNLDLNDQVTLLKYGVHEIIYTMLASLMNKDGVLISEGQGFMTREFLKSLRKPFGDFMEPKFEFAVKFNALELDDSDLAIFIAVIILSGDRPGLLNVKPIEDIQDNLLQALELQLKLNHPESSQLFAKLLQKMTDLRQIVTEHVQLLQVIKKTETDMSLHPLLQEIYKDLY

activation, active:
Cn1c(=O)cc(SCC(=O)N2CCCC2)c2cc(Cl)ccc21 53.4%
CCOc1cccc(C(=O)Nc2nnc(-c3cccs3)s2)c1 41.8%
Cc1cc(C)c2c(c1)cc(C)c1nnc(SCC(=O)Nc3cc(C)on3)n12 22.2%
CC(=O)c1sc2nc(SCC(=O)N3CCCCC3)[nH]c(=O)c2c1C 19.1%
Cc1ccccc1-c1n[nH]c(=S)n1/N=C/c1ccc(-c2ccccc2Br)o1 32.5%
CCn1c(=O)cc(SCC(=O)NCc2ccc3c(c2)OCO3)c2ccccc21 21.9%
Cn1c(=O)cc(SCC(=O)N2CCN(C(=O)c3ccco3)CC2)c2ccccc21 49.4%
Cc1n[nH]c(=O)nc1N/N=C/c1cccs1 22.1%
Cc1ccc(C(=O)Nc2nnc(-c3cccs3)s2)cc1C 21.8%
COc1ccc2c(Cl)c(-c3nnco3)sc2c1 24.2%
Fc1ccc(COc2cccc(-c3n[nH]c(=S)o3)c2)cc1 61.7%
CCN(CCCNC(=O)CSc1cc(=O)n(C)c2cc(Cl)ccc12)Cc1ccccc1 55.4%
CC(=O)c1ccc(S(=O)(=O)N2CCN(c3nc4c(C)c(C)ccc4cc3C#N)CC2)cc1 27.9%
Cc1nc(-c2ccccc2)sc1-c1nc(-c2ccccc2)ncc1S(=O)(=O)c1ccccc1 19.3%
CCCOc1ccc(C2C(C(=O)c3ccc(C)o3)=C(O)C(=O)N2CCCn2ccnc2)cc1 (configuration not stated) 25.1%

activation, inactive:
Cc1cn(C)c(=O)n(C)c1=O 3.8%
COC(=O)c1cc(OC)ccc1-c1ccc(OC)cc1 9.8%
Cc1cccc2cc(C#N)c(N3CCCC3)nc12 7.6%
Cc1ccc(OCC(=O)Nc2ccc(S(=O)(=O)Nc3ccccn3)cc2)cc1 2.2%
O=c1cc(O)c(-c2cccc(C(F)(F)F)c2)c(Cl)[nH]1 8%
CCCCn1c(=O)c(C(C)=O)c(O)c2ccccc21 0.5%
Cn1c(CO)cnc1SCc1ccccc1 6.4%
O=C1CN(C(=O)COC(=O)c2cnc(Cl)c(Cl)c2)c2ccccc2N1 8.3%
COc1cc(C2C(C(=O)c3ccc(C)o3)=C(O)C(=O)N2CCc2ccccc2)ccc1O (configuration not stated) 4.9%
COc1ccc(OC)c(-c2csc(NC(=O)C3=NNC(=O)CC3)n2)c1 -3.7%
CC/C(=N\NC(=O)c1ccccc1Cl)c1ccc(Br)s1 4.2%
Cc1ccc(Nc2ccccc2N)cc1 7.5%
O=C(Cc1ccccc1Cl)N1CCN(c2ccccn2)CC1 -1%
Cc1cccc(-c2ncc(CN3CCC(CO)(CCCc4ccccc4)CC3)cn2)c1 5.8%
Cc1cc(NC(=O)CSc2nnc(Nc3ccccc3F)s2)no1 -0.2%
C=C(C)CNC(=S)N/N=C/c1ccccc1OCC(=O)O 4.6%
CCOC(=O)C1CCN(C(=O)Cn2cc(C#N)c3ccccc32)CC1 -2.2%
S=C(NN=C1CCN(Cc2ccccc2)CC1)NC1CCCCC1 -1.7%
O=c1c2sccc2nc(SCc2cc(=O)n3ccccc3n2)n1-c1ccc(Br)cc1 3%
Cc1ccc(NC(=O)CSCC(=O)NC2CCCCC2)cc1 6.7%
O=C1CCCN1CCCNC(=S)Nc1ccc(F)c(Cl)c1 -5.5%
CCCc1nnc(NC(=O)c2cccs2)s1 -1.6%
C=CCn1cc(-c2cccc(C(F)(F)F)c2)cc(C#N)c1=O 5.6%
CCC(C)(C)NC(=O)C(c1ccccn1)N(C(=O)c1csnn1)c1ccccc1 (configuration not stated) 3.1%
CC(C)NC(=O)NC(=O)CSc1nnc(-c2ccccc2F)n1N 1.8%
N#C/C(C(=O)N1CCOCC1)=C1/SC(Cc2ccc(F)cc2)C(=O)N1c1ccccc1 (configuration not stated) -4.4%
COc1ccc2c(Cl)c(C(=O)NCc3ccco3)sc2c1 -0.6%
COc1cc2c(cc1OC)C(=O)NCC(C)(C)O2 9.4%
Cc1cc(NC(=O)COC(=O)COc2ccc(Cl)cc2C)c([N+](=O)[O-])cc1C -2.9%
CCSc1nc(-c2ccc(OC)cc2)cc(-c2ccc(OC)cc2)c1C#N -1.5%
Cc1ccc(-c2nc(C)sc2CC(=O)O)cc1 -2%
COc1ccc(-c2ccc(CNCCCN3CCOCC3)o2)cc1Cl 10.2%
CCc1nnc(NC(=O)c2cccs2)s1 1.3%
Cc1cccc2nc(CSc3nc4[nH]ncc4c(=O)n3-c3cccc(Cl)c3)cc(=O)n12 3.8%
CCOc1ccc(N=Cc2c(O)n(-c3cccc(C)n3)c(=O)c3ccccc23)cc1 1.1%
O=C(O)Cc1sc(-c2ccc(C(=O)O)cc2)nc1-c1ccccc1 12.4%
COC(=O)c1[nH]c2ccccc2c1NC(=O)CN1CCCc2ccccc21 0.3%
COc1cc(NC(=O)COC(=O)c2cnc(C)cn2)c(C)cc1[N+](=O)[O-] -1%
Cc1ccc(/C=N/NC(=O)COc2ccccc2-c2ccccc2)cc1 2.1%
O=C(CSc1nc2c(cnn2-c2ccc(F)cc2)c(=O)[nH]1)N1CCCCCC1 1.2%
CCOc1ccc(CCNC(=O)CSc2cc(=O)n(C)c3ccc(Cl)cc23)cc1OCC 12%
CCOC(=O)N1CCC(NC(=O)COc2cc(=O)n(C)c3ccccc23)CC1 -0.7%
COC(=O)c1cccnc1NC(=S)NC(C)C 5.1%
COc1cc(C(=O)NCc2nnc(SCC(=O)Nc3nc4ccc(C)cc4s3)o2)cc(OC)c1OC 4.6%
Cc1ccc2c(c1)C1CN(C)CCC1N2C(=O)c1ccccc1NS(=O)(=O)c1ccc(F)cc1C (configuration not stated) 1.7%
COc1ccc(/C(O)=C2\C(=O)C(=O)N(Cc3ccco3)C2c2ccc(OC)cc2OC)cc1 (configuration not stated) 2%
COc1ccccc1CCNC(=O)CSc1nnc2ccc(-c3cccnc3)nn12 4.1%
COc1ccccc1C1/C(=C(/O)c2ccc(OC(C)C)cc2)C(=O)C(=O)N1c1cc(C)on1 (configuration not stated) 16.5%
CSc1nc2nc(-c3cccc(C(F)(F)F)c3)ccn2n1 3.3%
CCOC(=O)c1ccccc1C(=O)N1CCOCCOCCOCC1 -0.2%
CC1(C)C(C=C(Cl)Cl)C1C(=O)N(Cc1ccc(Cl)cc1)C1CCS(=O)(=O)C1 (configuration not stated) 1.5%
O=C(Oc1ccc([N+](=O)[O-])cc1)c1ccc(Cl)c(S(=O)(=O)N2CCCCC2)c1 -9.6%
Cc1cnc(C(=O)N2CCCC(C(=O)c3ccc(C(F)(F)F)cc3)C2)cn1 (configuration not stated) 5.6%
Cc1cccc(NC(=S)N2CCC(O)CC2)c1C 1.3%
Cc1ccsc1C1C(C#N)=C(N)OC2=C1C(=O)CC(C)(C)C2 (configuration not stated) 11.2%
Cc1ccc(Cc2cnc(NC(=O)/C(C#N)=C/c3ccc(-c4cccc([N+](=O)[O-])c4)o3)s2)cc1 2.6%
COc1cccc2c1CCC(NC(C)=O)C2=O (configuration not stated) 0.5%
COc1ccc(C2/C(=C(/O)c3ccccc3)C(=O)C(=O)N2c2ncccn2)cc1OC (configuration not stated) 8.9%
COc1cccc(NC(=S)NCc2ccccn2)c1 2.4%
c1csc(-c2nnc(COc3ccc4c(c3)OCO4)o2)c1 0.1%
COCCN(C(=O)c1ccccc1F)c1c(N)n(Cc2ccccc2)c(=O)[nH]c1=O -2.5%
O=C(/C=C/c1cnc2ccccc2n1)NC1CCCCCC1 -0.4%
COC(=O)c1[nH]c2ccccc2c1NS(=O)(=O)c1ccc(OC)cc1OC 6.1%
Cc1ccc(C(=O)CNc2ccc(F)cc2)cc1 -3.3%
COCCCNC(=S)NNC(=O)C(O)(c1ccccc1)c1ccccc1 -2.3%
Cc1nc(-c2ccccc2)sc1C(=O)/C=C/c1ccccc1 -1.9%
COc1ccc(-c2ccc(CCC(=O)O)n2NC(=O)c2ccc(C(C)(C)C)cc2)cc1 4.4%
COc1ccc(NC(=O)c2ccccc2CC[N+](=O)[O-])cc1 3.6%
CCOC(=O)c1c(N)nn(C(=O)c2ccccc2)c1-c1ccccc1 3%
Cc1cc(C)c2nc(N3CCCC3)c(C#N)cc2c1 3.7%
O=C(COc1cccc2ccccc12)Nc1cc(S(=O)(=O)N2CCOCC2)ccc1N1CCOCC1 5.6%
Cc1cccc(OCc2ccc(C(=O)Nc3ccc(F)cc3)cc2)c1 8.1%
C/C(=N\Nc1nc(N2CCOCC2)nc(N2CCOCC2)n1)c1ccc([N+](=O)[O-])cc1 1.7%
COc1ccc(/C=C/C2=CC(C)(C)NC(=S)N2)c(OC)c1 -5.6%
CCOc1cnc(-c2c(-c3ccccc3Cl)noc2C)o1 9.5%
CC(C)N(C(=O)Cn1cc(SCC(=O)N2CCCC2)c2ccccc21)C(C)C 5.8%
COc1cccc(CNC(=O)CCC2CCCN(C(=O)c3ccoc3C)C2)c1 (configuration not stated) 11.7%
CNC(=S)Nc1ccc([N+](=O)[O-])cc1 7.4%
N#Cc1c(C(F)(F)F)cc(-c2ccc(Cl)cc2)nc1SCC(=O)O 3.2%
Cc1c(Cc2ccccc2)c(=O)oc2cc(OCC(N)=O)ccc12 -0.5%
Cc1cccc(NC(=O)c2cc([N+](=O)[O-])ccc2N2CCN(C)CC2)c1 10.3%
O=C(Cc1cc(=O)[nH][nH]1)N/N=C/c1ccccc1[N+](=O)[O-] 1.6%
